Measured values reported in paper PMC12820563, “FoxP3 forms a head-to-head dimer in vivo and stabilizes its multimerization on adjacent microsatellites”.
In all, about 16,000 sequences were measured (“rpm ratio (pull-down/input)”: median about 0.5, highest 2% from about 5.5 on). What follows is part of a selection rich in the highest values, with near analogues and random picks from the rest.

The sequences below were run against T1, MBP-FoxP3dN (Mus musculus, UniProt Q99JB6 188-423) (assay: PD-seq (MBP pull-down with sequencing); 20 mM Tris-HCl pH 7.5, 100 mM NaCl, 1.5 mM MgCl2, 0.4 uM protein, 0.1 uM dsDNA library, 30 min, room temperature, amylose pull-down; high values mean tight binding). Settings: protein: recombinant; tags: His6-MBP; chain copies: 2; dsDNA, one strand shown.
T1 sequence: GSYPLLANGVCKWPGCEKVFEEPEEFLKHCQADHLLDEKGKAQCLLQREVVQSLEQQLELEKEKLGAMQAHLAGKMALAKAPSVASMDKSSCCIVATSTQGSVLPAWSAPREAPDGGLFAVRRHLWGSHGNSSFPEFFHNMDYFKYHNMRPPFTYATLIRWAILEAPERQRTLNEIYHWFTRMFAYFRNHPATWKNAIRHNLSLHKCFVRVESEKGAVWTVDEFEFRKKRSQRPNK
Method in brief: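 Binding is the reads-per-million enrichment of pull-down relative to input, pooled across replicates. For this, 0.4 µM His6-MBP-tagged mouse FoxP3 or FoxP1 fragment lacking the N-terminus, made in E. coli, was incubated with 0.1 µM Klenow-filled double-stranded degenerate DNA library for 30 min at room temperature in Tris pH 7.5 buffer with NaCl and MgCl2. Complexes bound to amylose resin were washed three times before proteinase K released the DNA for PCR barcoding and Illumina sequencing.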

With “GATGATTGTTCTCCCAGCTGATGAATTTGACGAGTCGAGTAAACAAATTTTCCTAATCTTTCTGTTCAAGCGCCATCTAC” as the sequence, how does the binding signal read?
Its binding signal is 0.235 RPM ratio (pull-down/input).

“GATGATTGTTCTCCCAGCTGATGAATTCGCATTATCGAGTAAACAAATTTTCCTAATCTTTCTGTTCAAGCGCCATCTAC” was tested. Which binding signal did it give?
Its binding signal is 3.53 RPM ratio (pull-down/input).

“GATGATTGTTCTCCCAGCTGATGAATTTCACGCATCGAGTAAACAAATTTTCCTAATCTTTCTGTTCAAGCGCCATCTAC” was tested. Which binding signal did it give?
Its binding signal is 1.01 RPM ratio (pull-down/input).

For “GATGATTGTTCTCCCAGCTGATGAATTGCGGACATCGAGTAAACAAATTTTCCTAATCTTTCTGTTCAAGCGCCATCTAC”, which binding signal is on record?
Its binding signal is 0.781 RPM ratio (pull-down/input).

How did the binding signal turn out when “GATGATTGTTCTCCCAGCTGATGAATTATACGAGTCGAGTAAACAAATTTTCCTAATCTTTCTGTTCAAGCGCCATCTAC” was run?
Its binding signal is 0.404 RPM ratio (pull-down/input).

How did the binding signal turn out when “GATGATTGTTCTCCCAGCTGATGAATTGGGTGGATCGAGTAAACAAATTTTCCTAATCTTTCTGTTCAAGCGCCATCTAC” was run?
Its binding signal is 0.423 RPM ratio (pull-down/input).

“GATGATTGTTCTCCCAGCTGATGAATTTCGCCATTCGAGTAAACAAATTTTCCTAATCTTTCTGTTCAAGCGCCATCTAC” was tested. Which binding signal did it give?
The binding signal was 5.04 RPM ratio (pull-down/input).

“GATGATTGTTCTCCCAGCTGATGAATTGGATGGCTCGAGTAAACAAATTTTCCTAATCTTTCTGTTCAAGCGCCATCTAC” was tested. Which binding signal did it give?
The binding signal was 0.46 RPM ratio (pull-down/input).

For “GATGATTGTTCTCCCAGCTGATGAATTCTAGCATTCGAGTAAACAAATTTTCCTAATCTTTCTGTTCAAGCGCCATCTAC”, which binding signal is on record?
Its binding signal is 5.17 RPM ratio (pull-down/input).

How did the binding signal turn out when “GATGATTGTTCTCCCAGCTGATGAATTAGCACTTTCGAGTAAACAAATTTTCCTAATCTTTCTGTTCAAGCGCCATCTAC” was run?
Its binding signal is 0.435 RPM ratio (pull-down/input).

Which binding signal does the source give for “GATGATTGTTCTCCCAGCTGATGAATTCATTGAATCGAGTAAACAAATTTTCCTAATCTTTCTGTTCAAGCGCCATCTAC” here?
The binding signal was 0.267 RPM ratio (pull-down/input).

Which binding signal does the source give for “GATGATTGTTCTCCCAGCTGATGAATTACAAGCTTCGAGTAAACAAATTTTCCTAATCTTTCTGTTCAAGCGCCATCTAC” here?
The binding signal was 0.518 RPM ratio (pull-down/input).

With “GATGATTGTTCTCCCAGCTGATGAATTATGATAATCGAGTAAACAAATTTTCCTAATCTTTCTGTTCAAGCGCCATCTAC” as the sequence, how does the binding signal read?
Its binding signal is 0.653 RPM ratio (pull-down/input).

With “GATGATTGTTCTCCCAGCTGATGAATTGCATGATTCGAGTAAACAAATTTTCCTAATCTTTCTGTTCAAGCGCCATCTAC” as the sequence, how does the binding signal read?
The binding signal was 1.35 RPM ratio (pull-down/input).

Which binding signal does the source give for “GATGATTGTTCTCCCAGCTGATGAATTAATGAATTCGAGTAAACAAATTTTCCTAATCTTTCTGTTCAAGCGCCATCTAC” here?
Its binding signal is 0.682 RPM ratio (pull-down/input).

“GATGATTGTTCTCCCAGCTGATGAATTCTTTACTTCGAGTAAACAAATTTTCCTAATCTTTCTGTTCAAGCGCCATCTAC” was tested. Which binding signal did it give?
The binding signal was 0.373 RPM ratio (pull-down/input).

With “GATGATTGTTCTCCCAGCTGATGAATTACGCCACTCGAGTAAACAAATTTTCCTAATCTTTCTGTTCAAGCGCCATCTAC” as the sequence, how does the binding signal read?
The binding signal was 6.17 RPM ratio (pull-down/input).

How did the binding signal turn out when “GATGATTGTTCTCCCAGCTGATGAATTAGGCATCTCGAGTAAACAAATTTTCCTAATCTTTCTGTTCAAGCGCCATCTAC” was run?
The binding signal was 6.82 RPM ratio (pull-down/input).

“GATGATTGTTCTCCCAGCTGATGAATTCCTATTGTCGAGTAAACAAATTTTCCTAATCTTTCTGTTCAAGCGCCATCTAC” was tested. Which binding signal did it give?
The binding signal was 0.764 RPM ratio (pull-down/input).

For “GATGATTGTTCTCCCAGCTGATGAATTACTGCATTCGAGTAAACAAATTTTCCTAATCTTTCTGTTCAAGCGCCATCTAC”, which binding signal is on record?
Its binding signal is 6.01 RPM ratio (pull-down/input).

For “GATGATTGTTCTCCCAGCTGATGAATTGTGCTGTTCGAGTAAACAAATTTTCCTAATCTTTCTGTTCAAGCGCCATCTAC”, which binding signal is on record?
The binding signal was 3.6 RPM ratio (pull-down/input).

For “GATGATTGTTCTCCCAGCTGATGAATTTTTTCAATCGAGTAAACAAATTTTCCTAATCTTTCTGTTCAAGCGCCATCTAC”, which binding signal is on record?
Its binding signal is 0.247 RPM ratio (pull-down/input).

Which binding signal does the source give for “GATGATTGTTCTCCCAGCTGATGAATTTAGATTCTCGAGTAAACAAATTTTCCTAATCTTTCTGTTCAAGCGCCATCTAC” here?
Its binding signal is 0.815 RPM ratio (pull-down/input).

Which binding signal does the source give for “GATGATTGTTCTCCCAGCTGATGAATTGTTAGTTTCGAGTAAACAAATTTTCCTAATCTTTCTGTTCAAGCGCCATCTAC” here?
The binding signal was 4.23 RPM ratio (pull-down/input).

For “GATGATTGTTCTCCCAGCTGATGAATTTCCGGTATCGAGTAAACAAATTTTCCTAATCTTTCTGTTCAAGCGCCATCTAC”, which binding signal is on record?
The binding signal was 0.44 RPM ratio (pull-down/input).

How did the binding signal turn out when “GATGATTGTTCTCCCAGCTGATGAATTGGGTTAGTCGAGTAAACAAATTTTCCTAATCTTTCTGTTCAAGCGCCATCTAC” was run?
Its binding signal is 0.756 RPM ratio (pull-down/input).

How did the binding signal turn out when “GATGATTGTTCTCCCAGCTGATGAATTTTGTTGGTCGAGTAAACAAATTTTCCTAATCTTTCTGTTCAAGCGCCATCTAC” was run?
Its binding signal is 7.07 RPM ratio (pull-down/input).

“GATGATTGTTCTCCCAGCTGATGAATTCGTATCGTCGAGTAAACAAATTTTCCTAATCTTTCTGTTCAAGCGCCATCTAC” was tested. Which binding signal did it give?
Its binding signal is 1.53 RPM ratio (pull-down/input).

For “GATGATTGTTCTCCCAGCTGATGAATTACGCATGTCGAGTAAACAAATTTTCCTAATCTTTCTGTTCAAGCGCCATCTAC”, which binding signal is on record?
The binding signal was 6.15 RPM ratio (pull-down/input).

“GATGATTGTTCTCCCAGCTGATGAATTTTTGGCATCGAGTAAACAAATTTTCCTAATCTTTCTGTTCAAGCGCCATCTAC” was tested. Which binding signal did it give?
Its binding signal is 0.785 RPM ratio (pull-down/input).

How did the binding signal turn out when “GATGATTGTTCTCCCAGCTGATGAATTCTGTGCCTCGAGTAAACAAATTTTCCTAATCTTTCTGTTCAAGCGCCATCTAC” was run?
Its binding signal is 1.19 RPM ratio (pull-down/input).

“GATGATTGTTCTCCCAGCTGATGAATTGTCCTATTCGAGTAAACAAATTTTCCTAATCTTTCTGTTCAAGCGCCATCTAC” was tested. Which binding signal did it give?
Its binding signal is 0.45 RPM ratio (pull-down/input).

With “GATGATTGTTCTCCCAGCTGATGAATTTGTGTGTTCGAGTAAACAAATTTTCCTAATCTTTCTGTTCAAGCGCCATCTAC” as the sequence, how does the binding signal read?
Its binding signal is 5.99 RPM ratio (pull-down/input).

Which binding signal does the source give for “GATGATTGTTCTCCCAGCTGATGAATTAGGTAGTTCGAGTAAACAAATTTTCCTAATCTTTCTGTTCAAGCGCCATCTAC” here?
The binding signal was 0.919 RPM ratio (pull-down/input).

How did the binding signal turn out when “GATGATTGTTCTCCCAGCTGATGAATTTATGCATTCGAGTAAACAAATTTTCCTAATCTTTCTGTTCAAGCGCCATCTAC” was run?
Its binding signal is 7.56 RPM ratio (pull-down/input).
